From PubChem BioAssay
In the library only some 10% were active in any assay of this set; here they are far more common.
LMNA splice mod: LMNA splicing modulation; HeLa LMNA splicing GFP/RFP minigene ratio, 48 h; Potency, µM (highest dose often 46.1 µM), without a hit: at the highest dose ratio change, negative = inhibition, usual class: inhibitors; actives 0.01% (n = 200,000); active = well fitted inhibition curve with a large enough effect in the signal ratio, with a control signal flat, not every such curve was filed as active; inconclusive = small, poorly fitted or top-dose-only effect, or effect the other way, or a change in a side signal; the % refers to the signal ratio; note: potency is the fitted concentration of half-maximal effect
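S3 HeLa stable clones carrying a lamin A-EGFP splicing minigene plus DsRed2 were seeded at 600 cells/well in Opti-MEM with 2% FBS, pin-dosed and incubated 48 h at 37°C. Acumen cytometry (488 nm) gave the GFP/RFP total-intensity ratio.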
HPGD inh: blocks human HPGD enzyme activity; Potency, µM, for inactives: top-dose activity change, negative = inhibition, actives largely listed as inhibitors; actives 4.3% (n = 150,000); purified HPGD, NADH fluorescence kinetic, PGE2 substrate; note: potency is the fitted concentration of half-maximal effect
Target sequence (P15428 whole entry, looked up): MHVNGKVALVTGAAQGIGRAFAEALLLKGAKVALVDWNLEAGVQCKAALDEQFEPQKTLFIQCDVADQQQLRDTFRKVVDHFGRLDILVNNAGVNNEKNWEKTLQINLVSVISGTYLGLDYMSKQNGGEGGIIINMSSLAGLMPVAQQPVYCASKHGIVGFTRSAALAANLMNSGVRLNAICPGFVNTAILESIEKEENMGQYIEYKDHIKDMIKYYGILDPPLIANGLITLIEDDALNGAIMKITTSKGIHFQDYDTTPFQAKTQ
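NADH formation kinetics: reaction with 30 uM PGE2 and 1 mM NAD+ (final), 20 nM enzyme, Tris-HCl pH 8 with Tween 20, after 15 min compound preincubation at room temperature. Fluorescence change, last versus first of five reads.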
ALDH1A1 inh: inhibitors of human aldehyde dehydrogenase 1A1 | actives 7.3% (n = 220,000) | Purified ALDH1A1, NADH fluorescence, propionaldehyde substrate | Potency, µM (titrated, usually from 75.3 µM), for inactives: at the highest dose activity, negative = inhibition, hits mostly inhibitors | P00352;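 note: potency is the fitted concentration of half-maximal effect; plate controls were no enzyme wells and a reference inhibitor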
KinaseGlo FLuc: counter-screen: inhibitors of Kinase-Glo firefly luciferase; Q27757; Kinase-Glo luciferase, ATP luminescence, 8 min; Potency, µM (doses to about 38.3 µM), without a hit: at the highest dose activity change, negative = inhibition, most hits filed as inhibitors; actives 0.28% (n = 200,000); AID 1379; active = well fitted inhibition curve with a large enough effect; inconclusive = small, poorly fitted or top-dose-only effect; note: potency is the fitted concentration of half-maximal effect; nearly all actives have a fitted effect of over 60% in size
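Inhibition of Kinase-Glo luciferase light generation was assessed at 10 uM ATP in pH 7.2 imidazole buffer, with luminescence measured after eight minutes at ambient temperature.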
PNC inhibitor: inhibitors of perinucleolar compartment assembly | PC3M PTB-GFP, PNC prevalence imaging, 16 h; active compounds read low | activity change (PNC), negative = inhibition, % at 10 µM | actives 3.1% (n = 140,000);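 active = readout at or below -70, meaning at least 70% loss of cells showing the perinucleolar compartment, a nuclear body marking cancer cells; inconclusive = readout between -30 and a set limit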;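 note: plate controls were DMSO wells for no effect and camptothecin positive control wells for full effect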
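PC3M cells stably expressing PTB-GFP, 750–1000 cells/well, treated 16 h at 37 °C with compound (23 nl of library stock), in duplicate. After paraformaldehyde fixation and Hoechst stain, imaged at 20x; PNC prevalence scored by image analysis.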
Active calls of the source: *; u = inconclusive; x = no result given; [ ] = dose if it differs, or a comment. Unless noted, calls come from the whole dose curve; as a rule, active = well fitted inhibition curve with a large enough effect (not every such curve was filed as active); inconclusive = small, poorly fitted or top-dose-only effect, or another doubt; inactive = no such curve, though single readings can be large or run the other way. Unless noted, % is set by controls: 0 for no effect and ±100 for the full control effect.

SMILES	LMNA splice mod	HPGD inh	ALDH1A1 inh	KinaseGlo FLuc	PNC inhibitor
CCCN1CCc2c(sc(NC(=S)NC(=O)c3ccccc3)c2C#N)C1	u	x	7.9µM*	-2%	x
c1ccc(OCc2nnc3sc(-c4cccs4)nn23)cc1	-2%	8.9µM*	3.5µM*	2%	u
COc1cccc(NCc2cc3c(C(C)(C)C)nn(-c4ccccc4)c3[nH]c2=O)c1	-1%	u	13µM*	-5%	35
O=C(c1ccc(N2CCCC2=O)cc1)N1CCOCC1	-12%	22µM*	19%	8%	-85*
Cc1ccc(C(=O)Nc2ccc3c(c2)OCO3)cc1NC(=O)c1ccco1	-3%[46 µM]	x	u	2%	x
COc1ccc(CNc2ncncc2-c2cccc(NS(C)(=O)=O)c2)c(OC)c1	3%	x	9%	x	x
CCC1(C)Cc2c(sc3nc(SCC(=O)O)[nH]c(=O)c23)CO1 (stereo not drawn)	-7%	u	u	4%	-102*
CCCC[C@@H]1C[C@H]1C(NC(=O)c1ccco1)c1ccccc1 (stereo partly drawn)	x	-13%	25µM*	-3%	x
COc1ccccc1NC(=O)c1ccc(-c2ccccc2[N+](=O)[O-])o1	x	x	7.9µM*	-1%	x
O=C(c1ccccc1)N1CCC(c2nc3c(nnn3Cc3ccccc3Cl)c(=O)[nH]2)CC1	6%	11µM*	u	0%	-6
Cc1ccc(CNC(=O)CSc2c3c(nc4ccc(Cl)cc24)CCCC3)o1	u	-28%	8.9µM*	1%	92
O=C(CCSc1nc(-c2ccco2)cc(C(F)(F)F)n1)N1CCCc2ccccc21	-4%	u	18µM*	3%	u
Cc1cc(C)cc(NC(=O)Cn2c(C)cc(C)c(C#N)c2=O)c1	8%[46 µM]	x	x	x	x
O=C(c1cnccn1)N1CCC2(CC1)CN(Cc1ccccc1)C2	x	-6%	-1%	-1%	x
COc1ccccc1N1CCN(C(=O)c2ccc(N3CCCC3=O)cc2)CC1	-5%	-8%	-7%	-3%	-19
O=C(Nc1ccccc1)c1ccc(Br)c(S(=O)(=O)N2CCCCC2)c1	-5%[46 µM]	x	x	x	x
CCOc1ccccc1NC(=O)N1CCC(C(=O)c2ccc(F)cc2)CC1	-12%	-10%	5µM*	-1%	23
CN(Cc1nc(-c2cccnc2)no1)S(=O)(=O)c1ccc(Br)cc1	-10%	u	4%	2%	-21
Cc1ccc(N2C(=O)CSC23C(=O)N(CC(=O)NC2CCCCC2)c2ccccc23)cc1 (stereo not drawn)	-16%[46 µM]	x	x	x	x
O=C(NCC(c1ccc(Cl)cc1)N1CCCCC1)c1ccc(F)cc1 (stereo not drawn)	-4%[46 µM]	x	x	x	x
COc1cc(OC)c2c(c1)OC(=O)CC2c1ccccc1OC (stereo not drawn)	x	-7%	-9%	3%[39.9 µM]	x
CCOC(=O)C1=C(Cc2ccc(Cl)cc2)C(=O)c2ccccc2C1=O	u	3.5µM*	u	-9%	51
CSc1ccc(Cl)c(C(=O)NC2CCCC2)c1	12%	16µM*	9%	-6%	20
O=c1cc(-c2ccccc2)oc2ccccc12	x	8.9µM*	-17%	x	x
CCC(=O)N1CCN(c2ccc(NC(=O)c3ccc([N+](=O)[O-])o3)cc2Cl)CC1	x	x	14µM*	-1%	x
SMILES	LMNA splice mod	HPGD inh	ALDH1A1 inh	KinaseGlo FLuc	PNC inhibitor
CC1C(=O)OC2CC34C5CC(C(C)(C)C)C36C(OC(=O)C6O)OC4(C(=O)O5)C21O (stereo not drawn)	x	7%	5%	2%	x
CCOC(=O)c1cc2nc(-c3ccco3)cc(C(F)(F)F)n2n1	-12%	u	u	3%	2
CCC1=C2CC[C@H]3C(=O)N(c4ccccc4)C(=O)[C@H]3[C@H]2[C@@]2(C)C(=O)N(CC(=O)OC)C(=O)N2C1=O	x	-6%	-12%	-6%	x
CCN(CC)S(=O)(=O)c1ccc(Oc2cccc(C(C)=O)c2)nc1	u	-14%	14µM*	0%	-21
O=C(CSc1nc2ccsc2c(=O)n1Cc1ccc(C(=O)O)cc1)NCc1ccco1	0%	20µM*	6%	2%	-113*
Cc1ccc(Cn2c(Sc3ncccn3)nc3c2c(=O)[nH]c(=O)n3C)cc1	-2%	-5%	-2%	-3%	-24
CCCSc1nc2c(c(=O)[nH]1)C(c1ccc(O)c(OCC)c1)CC(=O)N2 (stereo not drawn)	6%[46 µM]	x	x	x	x
C/C=C(\C)[C@H](O)C[Si](C)(C)c1ccccc1	x	-10%	8%	3%	x
O=C(Nc1ccccc1)c1cc2ccccc2o1	-4%	-16%	9%	13µM*	-100*
Cn1c(N2CCN(C(=O)Nc3ccc(C(F)(F)F)cc3)CC2)nc2ccccc21	u	-3%	3%	-4%	-14
CC(C)OC(=O)CSc1nnc(-c2cnccn2)n1C	-6%	-14%	-14%	-6%	-91*
O=C(O)c1ccc2c(=O)n(-c3ccccc3F)c(=S)[nH]c2c1	x	x	-5%	1%	x
CCCCCCCCCCCCCCC/C=C/[C@@H](O)[C@H](NC(=O)CCCCCCCCCCCCC)OC (tested in a mixture with another compound)	-11%	-8%	u	-5%	x
O=C(CCl)Nc1cccc(S(=O)(=O)N2CCCCCC2)c1	u	x	0.71µM*	x	-7
Cc1cccc(NC(=S)N/C(=N/S(=O)(=O)c2ccccc2)c2ccccc2)c1	-3%	u	22µM*	3%	-24
Cc1cnc(CNc2ncnc3ccc(-c4c(C)noc4C)cc23)cn1	7.1µM*	x	-8%	x	x
N/C(Cc1ccc(Cl)cc1Cl)=N\OC(=O)c1ccc(Br)o1	-12%[46 µM]	x	x	x	x
O=C(c1ccccc1Cl)N1CCC(c2nc3c(nnn3Cc3ccco3)c(=O)[nH]2)CC1	-10%	14µM*	28µM*	-2%	4
CCNS(=O)(=O)c1ccc(CCC(=O)O)cc1	-11%[46 µM]	x	22%	-2%	x
COc1ccc(CCNC(=O)CC2SC(=NCCc3ccccc3)NC2=O)cc1OC (stereo not drawn)	5%	-1%	14µM*	4%	u
CCn1cc(C(=O)OCC(=O)Nc2cccc(S(=O)(=O)N3CCOCC3)c2)c(=O)c2ccc(C)nc21	7%	-7%	u	2%	16
COc1cccc(C(=O)Nc2cccc(C(=O)OCc3cc(=O)n4c5c(sc4n3)CCCC5)c2)c1	-3%[46 µM]	x	x	x	x
O=C1/C(=C/c2ccc(C(=O)O)cc2)CCC/C1=C\c1ccc(C(=O)O)cc1	19%	20µM*	-1%	0%	-93*
CCn1c(=O)cc(SCC(=O)N2CCCCC2)c2ccccc21	u	7.9µM*	20µM*	0%	-11
CC(C)(C)c1[nH]nc2c1C(c1ccc(OC(=O)c3ccco3)cc1)C(C#N)=C(N)O2 (stereo not drawn)	15%	-17%	4.5µM*	-5%	-24
CCOc1ccc(-c2c(=O)n(OCc3ccc([N+](=O)[O-])cc3)c3ccccc3[n+]2[O-])cc1	u	-19%	20µM*	-3%	42
Cc1ccc(S(=O)(=O)Nc2nc3ccc(S(C)(=O)=O)cc3s2)cc1	-5%	25µM*	u	4%	u
N#Cc1cccc(-c2nc(NCc3cccnc3)c3ccccc3n2)c1	6%	x	u	x	x
